Experimental data: PubChem BioAssay (NCI)
“And” between values parts separate entries of the source, which are not always exact repeats. Equal values may be shown once. About 83,000 compounds went through this panel and 20% of them were active in at least one assay; those are over-represented in the sample as a whole.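 Testing used 96-well plates and a 48-hour single-concentration exposure. Example: -40 means 40% of the starting cells died.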 A number with no mark means an inactive call. The source made the active and inactive calls.

tested on: NCI/ADR-RES ovarian; assay: NCI-60 one-dose screen, 48 h (100 = growth as untreated, 0 = no growth, -100 = all killed); details: 10 µM
Procedure: Growth inhibition of the NCI/ADR-RES human […] tumor cell line is measured as a screen for anti-cancer activity. Cells are grown in 96 well plates and exposed to the test compound for 48 hours. Compounds are tested at a single concentration, which is 10^-5 M for most compounds. The reported endpoint is percent growth (GI% or GIPRCNT), where numbers from 0 - 100% represent growth inhibition, and numbers from -100% - 0 represent cell death. For example, a value of 40 represents 60% growth inhibition. A value of 0 means no net growth occurred over the course of the experiment. A value of -40 indicates 40% of cells at the beginning of the experiment died by the end of the experiment. A value of -100 means all cells are dead at the end of the experiment.
NCI-60 Human Tumor Cell Lines Screen was performed using the standard one-dose NCI protocol, which is described in more detail at https://dtp.cancer.gov/discovery_development/nci-60/default.htm.
Compounds with GIPRCNT values below 10 were considered active. Activity score was based on GIPRCNT using the following formula: […]
Score is 0 for GIPRCNT values of 100 or above, 50 for GIPRCNT values of 0, and 100 for GIPRCNT values of -100.

SMILES	growth [%]
S=C(SSC(=S)N1CCCCC1)N1CCCCC1	97.7

same assay, conditions: 10 µM unless noted

SMILES	growth
Oc1cccc2cccnc12	83% and 108% and 114%
CC[C@@]1(O)C[C@H](OC2CC(N(C)C)C(O)C(C)O2)c2c(O)c3c(c(O)c2[C@H]1OC1CC(N(C)C)C(O)C(C)O1)C(=O)c1cccc(O)c1C3=O (stereo not given in full)	-12.7% (active)
CC[C@](O)(C(=O)O)c1cc2n(c(=O)c1CO)Cc1cc3ccccc3nc1-2	2.02% (active)
CC(=O)O[C@H]1C[C@@H]2OC3C=C(C)CCC3(C)[C@@]1(C)[C@@]21CO1 (stereo not given in full)	-14% (active) and -10.5% (active)
COC1CC(CC2CCC(C)C(C(C)C(=O)O)O2)OC2(OC(C)(C3CCC(C)(C4OC(C5OC(O)(CO)C(C)CC5C)CC4C)O3)CC2C)C1C (stereo not given)	36.7%
COc1ccccc1/C=C(/C)[N+](=O)[O-]	95.1% and 104%
CN1CCN(c2ccc([N+](=O)[O-])c3no[n+]([O-])c23)CC1	-33.1% (active)
CC1=C2C(=O)[C@H]3[C@@H](CC=C4C[C@@H](O)CC[C@@]43C)[C@@H]2CC[C@]12O[C@@H]1C[C@H](C)CN[C@H]1[C@H]2C	101%
COC1=C(C)C(=O)C2=C(C1=O)C(CO)N1C(C#N)C3CC4C(C1C2N1CCOC41)N3C (stereo not given)	-21.4% (active)
C[C@]12CC[C@H](O)CC1=CC[C@@H]1[C@@H]2CC[C@]2(C)C(=O)CC[C@@H]12	99.1%
CC[n+]1c(-c2ccccc2)c2cc(N)ccc2c2ccc(N)cc21	87.6%
CO[C@H](/C(C)=C/C=C/C(C)=C/c1coc(C)n1)[C@H](C)[C@H]1C[C@@H](O)[C@@]2(C)O[C@H]2/C=C/[C@@H](C)[C@@H]2C[C@@H](CC(=O)O2)C[C@H]2O[C@@H]2C(=O)O1	19%
CCOC(=O)C(NC(=O)C(Cc1ccc(N(CCCl)CCCl)cc1)NC(C)=O)C(C)C (stereo not given)	88%
NCCc1ccc(OCc2ccccc2)c(OCc2ccccc2)c1	87.9%
CCC(=O)OC1CCn2c1nc1c2C(=O)C(C)=C(N2CC2)C1=O (stereo not given)	1.27% (active)
COc1ccc(OC)c(/C=C/[N+](=O)[O-])c1	17.7%
CC1=C(CO)C2=C(C)C3(CC3)[C@@](C)(O)C(=O)C2=C1	3.84% (active)
Oc1cc[c]([Hg][Cl])cc1	107%
CC[C@@]1(O)C[C@H](OC2CC(N(C)C)C(OC3CC(O)C(OC4CCC(=O)C(C)O4)C(C)O3)C(C)O2)c2c(cc3c(c2O)C(=O)c2c(O)ccc(O)c2C3=O)[C@H]1C(=O)OC (stereo not given in full)	11%
Cc1c(N)nc([C@H](CC(N)=O)NC[C@H](N)C(N)=O)nc1C(=O)N[C@H](C(=O)N[C@H](C)[C@@H](O)[C@H](C)C(=O)N[C@H](C(=O)NCCc1nc(-c2nc(C(=O)NCCC[S+](C)C)cs2)cs1)[C@@H](C)O)C(OC1OC(CO)C(O)C(O)C1OC1OC(CO)C(O)C(OC(N)=O)C1O)c1cnc[nH]1 (stereo not given in full)	39.3% [2.5 µM]
CC[C@@]1(O)C(=O)OCc2c1cc1n(c2=O)Cc2cc3ccccc3nc2-1	-2.49% (active)
CCC1(O)CC(OC2CC(N(C)C)C(OC3CC4OC5CC(=O)C(C)OC5OC4C(C)O3)C(C)O2)c2c(cc3c(c2O)C(=O)c2c(O)ccc(O)c2C3=O)C1C(=O)OC (stereo not given)	-20% (active)
Cc1ccc(C(=O)OC(C(=O)O)C(OC(=O)c2ccc(C)cc2)C(=O)O)cc1 (stereo not given) (tested in a mixture with another compound)	56.3%
CCCCCCCCCCCC1CCCC(C)N1 (stereo not given)	82.7%
C[C@H]1CCC/C=C/[C@@H]2C[C@H](O)C[C@H]2[C@H](O)/C=C/C(=O)O1	7.27% (active)
Cc1cc(N=Nc2ccccc2C)ccc1N	79.4%
COc1cccc2c1cc([N+](=O)[O-])c1c(C(=O)O)cc3c(c12)OCO3	70.7% and 104%
O=C1c2ccccc2C(=O)C(Cl)C1Cl (stereo not given)	86.5%

same assay, conditions: 100 µM

SMILES	growth
S=C(SSC(=S)N1CCCCC1)N1CCCCC1	2.3% (active)
